Among all 2,100 compounds or so, about 650 (31%) were called active. About 16% were inconclusive and are not listed. Some of the results follow. A number with no mark means an inactive call. Calls follow the shape of the dose curve; as a rule, active = well fitted inhibition curve with a large enough effect; inconclusive = small, poorly fitted or top-dose-only effect; inactive = flat fitted curve, though single readings scatter.
Experiment: qHTS for inhibitors of Vif-A3G interactions: Cherry picks; also: nearly all actives have a fitted effect of over 80% in size; as to activity, negative = fluorescence increase: % of control where 0% means no effect
Conditions: HeLa A3G-eYFP + Vif (tagged APOBEC3G with the HIV-1 protein that degrades it), 24 h; Potency: eYFP fluorescence increase; series mostly up to 36.9 µM; activity, negative = fluorescence increase: at the top concentration
Outline: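 HeLa cells stably expressing A3G-eYFP and Vif, cultured overnight then exposed to compounds at several concentrations for 24 hours at 37 C, 5% CO2; cellular yellow fluorescence (488 nm ex, 500-530 nm em) imaged on Acumen, MG132 positive control.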
Potency is read from the fitted curve at half-maximal effect.

SMILES	activity, negative = fluorescence increase	Potency
CNC(=S)N/N=C/c1ccc(N2CCOCC2)s1	-0.534% [at 46.1 µM]	
COc1cc(/C=C2\SC(=Nc3ccccc3)NC2=O)cc(Cl)c1O		20.6 µM (active)
CN(C)c1ccc(/C=C/c2ccnc3ccc(N)cc23)cc1		18.4 µM (active)
O=C1c2ccccc2C(=O)c2cc(N3CCCCC3)ccc21		7.9 µM (active)
O=C(C[n+]1cccc2cc(Cl)ccc21)c1ccc2ccccc2c1		23.1 µM (active)
Cc1cc(C)c(N2C(=O)CC(Sc3ccccc3N)C2=O)c(C)c1 (centres undefined)	2.27%	
COc1ccc(C(=O)N2CCN(c3cccc(Cl)c3)CC2)cc1S(=O)(=O)NC1CC1	-4.75%	
Cc1cc(C)nc(Nc2n[nH]c(COc3cccc4ccccc34)n2)n1	1.35%	
Cc1ccc(Cn2nnc3c(=O)n(CC(=O)NCc4ccccc4)cnc32)cc1	-0.238%	
CCOCCCNC(=O)/C(C#N)=C/c1ccc([N+](=O)[O-])o1		20.6 µM (active)
CC(=O)c1cccc(-c2ccnc3c2CC(C(=O)NCc2ccc(F)c(F)c2)O3)c1 (centres undefined)	-7.23%	
CCOC(=O)/C=c1/s/c(=C/c2ccc3cc(OC)ccc3c2)c(=O)n1CC(=O)NCC1CCCO1 (centres undefined)		18.4 µM (active)
C[C@]12CCC[C@H](O1)c1c(cc3c(c1O)C(=O)c1c(O)cc(O)cc1C3=O)O2		13 µM (active)
O=C1OC(/C(=C\Nc2cc(Cl)ccc2O)[N+](=O)[O-])c2ccccc21 (centres undefined)	-18.2%	
CCCCN(C(=O)c1ccc([N+](=O)[O-])s1)c1c(N)n(CCCC)c(=O)[nH]c1=O	3.16% [at 46.1 µM]	
CCOc1cc(Br)cc(/C=C2\SC(=Nc3ccccc3)NC2=O)c1O	-2.38%	
CCOC(=O)CSC1=C(C#N)C(c2ccc(C)s2)CC(=O)N1 (centres undefined)	-2.09%	
O=C(N/N=C/c1cccs1)c1n[nH]c2c1CCC2	0.292%	
O=C(NC(=S)N1CCN(C2CCCCC2)CC1)c1ccccc1	13.5% [at 46.1 µM]	
O=C(NCC1CCCO1)c1nn2c(C(F)(F)F)cc(-c3cc(Br)cs3)nc2c1Br (centres undefined)		13 µM (active)
Cc1ccc(C(=O)NC2c3ccccc3-c3ccccc32)cc1	-6.92%	
CCCCN(C)CC(O)Cn1cc(/C=C/C(=O)c2cccs2)c2ccccc21 (centres undefined)		20.6 µM (active)
CCOC(=O)c1c(C)[nH]c(C(=O)N/N=C/c2cccc(OC)c2)c1C	-2.35%	
Cc1ccc(S(=O)(=O)N2CCCCC2)cc1NC(=O)Cn1ncc(Cl)c(Cl)c1=O	1.51%	
CCn1c(/C=C/c2ccc([N+](=O)[O-])o2)nc2ccccc2c1=O		11.6 µM (active)

SMILES	activity, negative = fluorescence increase	Potency
CC(C)OC(=O)c1c2c(n3ccccc13)C(=O)c1ccccc1C2=O		10.3 µM (active)
O=C(c1cc(-c2ccncc2)nc2ccccc12)N1CCN(c2ccccn2)CC1	-7.38%	
CN(C)S(=O)(=O)c1ccc(N2CCCC2)c(C(=O)N2CCN(S(=O)(=O)c3ccc(F)c(F)c3)CC2)c1	-0.607%	
CC(CC(=O)Nc1ccc2c(c1)c(=O)n(C)n2Cc1ccc(F)cc1)c1ccccc1 (centres undefined)	-4.1%	
Cc1ccc(N=Cc2c(O)n(-c3nccs3)c(=O)c3ccccc23)c(C)c1		16.4 µM (active)
CC1Cc2cc(S(=O)(=O)CCC(=O)NCc3ccc(Cl)cc3)ccc2N1C(=O)C1CC1 (centres undefined)	-12.7% [at 46.1 µM]	
N#Cc1ccc(-c2ccco2)nc1SCc1ccccc1	-4.02%	
CN(C)c1ccc(/C=C/c2ccnc3ccc(I)cc23)cc1		5.17 µM (active)
CCN1/C(=C/c2cc[n+](C)cc2)C=Cc2cc(C)ccc21		23.1 µM (active)
COc1cc(C(=O)NCCOc2cc(C)cc(C)c2)c(Br)c(OC)c1OC	2.34%	
COC(=O)c1sc(-c2cccs2)cc1NC(=O)/C=C/C(=O)O	4.29%	
COc1ccc(C(=O)c2cc([N+](=O)[O-])ccc2N2CCCC2)cc1	-0.081%	
N#Cc1c(C(F)(F)F)cc(-c2ccco2)nc1SCc1ccccn1		16.4 µM (active)
CO/N=C\CC(=O)Nc1ccc(Cl)c(Cl)c1	-4.64%	
O=C(/C=C/c1ccc(Cl)cc1)c1ccc([N+](=O)[O-])o1	-0.183%	
Cc1ccc(-n2c(O)c(/C=C3/C(c4ccccc4)=Nc4ccccc43)c(=O)[nH]c2=O)cc1	-3.5%	
CC1(C(=O)NCc2ccccc2)Cc2c(-c3ccc(C(N)=O)cc3)ccnc2O1 (centres undefined)	-2.29%	
COc1ccc(-c2cnc3c(NC=O)cc(-c4cc(OC)c(OC)c(OC)c4)cn23)cc1OC	-7.24%	
CC1CCN(C(=O)C(C)Sc2nc(-c3ccccc3)cc(C(F)(F)F)n2)CC1 (centres undefined)	-0.49% [at 46.1 µM]	
CCn1c(CNC(=O)c2cc(OC)c(OC)c(OC)c2)cc2cc(C)ccc21	-2.87% [at 46.1 µM]	
COc1cc(C(=O)N/N=C/C2CC=CCC2)cc(OC)c1OC (centres undefined)	-2.79%	
CCNc1cc(N2CCN(C3CCCCC3)CC2)c2noc3c2c1C(=O)c1ccccc1-3		16.4 µM (active)
CSc1ccc(/C=N/NC(=O)c2ccccc2Cl)cc1	-7%	
CCCC1=[N+](CC(=O)c2ccc(Br)cc2)CCn2cccc21	-10.6% [at 46.1 µM]	

Reference: PubChem BioAssay AID651812 (National Center for Advancing Translational Sciences (NCATS), 2012)
